For the test, the system named is Trichoderma virens ATCC 9645. Put plainly: growth yield (OD600) relative to untreated control; higher = less growth inhibition. To be noted: compound concentration: 100 uM. Put shortly: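 Library compounds (100 μM final), with or without a co-applied biocide (200 ng ml^−1), were added to 100 μl aliquots of Trichoderma virens ATCC 9645 spores at 15,000 spores ml^−1 in potato dextrose broth. Cultures were grown at 30 °C in 96-well plates, and OD600 was measured at 40 h and 72 h. Each growth value is a mean of duplicate screens, expressed relative to the control with neither agent.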

Counter-ions that a name gives are not always drawn. ± gives the standard error. Among all 1,300 compounds or so, about 75 (6%) showed an effect of 50% or more. The sample as a whole holds a higher share of strong results than the screen did.

Regarding `CC1(C)O[C@@H]2C[C@H]3[C@@H]4CCC5=CC(=O)C=C[C@]5(C)[C@H]4[C@@H](O)C[C@]3(C)[C@]2(C(=O)CO)O1` [Desonide], the growth yield (40 h) was determined as 109 ± 11% and the growth yield (72 h) was 98.7 ± 6.6%.

Consider `N=C(N)NC(=N)NCCc1ccccc1` [Phenformin hydrochloride], for which the growth yield by setting is: (40 h) 96.9 ± 1.9%; (72 h) 91.5 ± 2.7%.

Turning to `Oc1c(Cl)cc(Cl)c(Cl)c1Cc1c(O)c(Cl)cc(Cl)c1Cl` [Hexachlorophene], the growth yield worked out at 25.3 ± 2.1% (40 h) and 98.9 ± 5.8% (72 h).

For the compound `CCC(=O)OCC(=O)[C@@]1(OC(=O)CC)[C@@H](C)C[C@H]2[C@@H]3CCC4=CC(=O)C=C[C@]4(C)[C@@]3(Cl)[C@@H](O)C[C@@]21C` [Beclomethasone dipropionate], the growth yield is 103 ± 7.8% (40 h) and 98.7 ± 3% (72 h).

Turning to `CN(Cc1cc(Br)cc(Br)c1N)C1CCCCC1` [Bromhexine hydrochloride], the growth yield was found to be 99 ± 1.1% (40 h) and 98.2 ± 1.9% (72 h).

Regarding `COc1c(O[C@@H]2O[C@H](CO)[C@@H](O)[C@H](O)[C@H]2O)cc2c(c1OC)-c1ccc(SC)c(=O)cc1[C@@H](NC(C)=O)CC2` [Thiocolchicoside], the growth yield reads like this: (40 h) 101 ± 1.4%; (72 h) 103 ± 2.2%.

With `C[C@H]1c2cccc(O)c2C(=O)C2=C(O)[C@]3(O)C(=O)C(C(N)=O)=C(O)[C@@H](N(C)C)[C@@H]3[C@@H](O)[C@@H]21` [Doxycycline hydrochloride], the growth yield (40 h) is 93.2 ± 1.8% and the growth yield (72 h) worked out at 92.7 ± 2.7%.

For the compound `Cc1c(NC(C)C)c(=O)n(-c2ccccc2)n1C` [Isopyrin hydrochloride], the growth yield was found to be 100.9 ± 0.79% (40 h) and 96.17 ± 0.52% (72 h).

With `C#C[C@]1(OC(C)=O)CC[C@H]2[C@@H]3CCC4=CC(=NO)CC[C@@H]4[C@H]3CC[C@@]21CC` (mixture of isomers) [Norgestimate], the growth yield came out at 117 ± 3.3% (40 h) and 112 ± 3.9% (72 h).

Turning to `CN(C)CCOC(c1ccc(Cl)cc1)c1ccccn1` (stereo not drawn) [Carbinoxamine maleate salt], the growth yield turned out to be 97.7 ± 4.3% (40 h) and 97.8 ± 2.6% (72 h).

Turning to `CNC(=O)c1c(I)c(C(=O)NCC(=O)Nc2c(I)c(C(=O)O)c(I)c(C(=O)NCCO)c2I)c(I)c(N(C)C(C)=O)c1I` [Ioxaglic acid], the growth yield runs as follows: (40 h) 105 ± 5.2%; (72 h) 101 ± 2.2%.

As to `C[C@H](Cc1cc2c(c(C(N)=O)c1)N(CCCO)CC2)NCCOc1ccccc1OCC(F)(F)F` [Silodosin], the growth yield reads like this: (40 h) 105%; (72 h) 100 ± 2.3%.

As for `C[C@@H](c1ncncc1F)[C@](O)(Cn1cncn1)c1ccc(F)cc1F` [Voriconazole], the growth yield (40 h) turned out to be 3.02 ± 1.4% and the growth yield (72 h) was determined as 2.41 ± 0.94%.

For the compound `CN1CCN(C2=Nc3cc(Cl)ccc3Nc3ccccc32)CC1` [Clozapine], the growth yield is, setting by setting: (40 h) 102 ± 2.4%; (72 h) 104.77 ± 0.1%.

As for `CC(C)NC(=N)NC(=N)Nc1ccc(Cl)cc1` [Proguanil hydrochloride], the growth yield is, setting by setting: (40 h) 110 ± 13%; (72 h) 109 ± 9%.

For the compound `CSc1ccc2c(c1)N(CCC1CCCCN1C)c1ccccc1S2` (stereo not drawn) [Thioridazine hydrochloride], the growth yield (40 h) came out at 53.8 ± 6.2% and the growth yield (72 h) worked out at 83 ± 2.6%.

In the case of `CN[C@@H]1[C@H](O[C@H]2[C@H](O[C@H]3[C@H](O)[C@@H](O)[C@H](N=C(N)N)[C@@H](O)[C@@H]3N=C(N)N)O[C@@H](C)[C@]2(O)C=O)O[C@@H](CO)[C@H](O)[C@H]1O` [Streptomycin sulfate], the growth yield (40 h) was determined as 103 ± 1.3% and the growth yield (72 h) was 104.35 ± 0.1%.

Consider `CN(C)/N=N/c1[nH]cnc1C(N)=O` [Dacarbazine], for which the growth yield runs as follows: (40 h) 95.6 ± 1.9%; (72 h) 98 ± 3.4%.

In turn, `N#Cc1ccc(C(c2ccc(C#N)cc2)n2cncn2)cc1` [Letrozole] showed a growth yield (40 h) of 103 ± 1.1% and a growth yield (72 h) of 101.5 ± 0.42%.

For the compound `CCCSc1ccc2[nH]c(NC(=O)OC)nc2c1` [Albendazole], the growth yield came out at 73.2 ± 3.6% (40 h) and 84.3 ± 5.5% (72 h).

`CN1CCC(=C2c3ccccc3CCc3cccnc32)CC1` [Azatadine maleate] came in with a growth yield (40 h) of 107 ± 7.9% and a growth yield (72 h) of 104 ± 4.2%.

`COc1ccc(OC)c(C(O)CNC(=O)CN)c1` (stereo not drawn) [Midodrine hydrochloride] yielded a growth yield (40 h) of 101.8 ± 0.16% and a growth yield (72 h) of 105 ± 0.73%.

`CC(=O)N1CCN(c2ccc(OCC3COC(Cn4ccnc4)(c4ccc(Cl)cc4Cl)O3)cc2)CC1` (stereo not drawn) [Ketoconazole] yielded a growth yield (40 h) of 2.22 ± 1.3% and a growth yield (72 h) of 1.68 ± 0.84%.

The compound `NCc1ccc(S(N)(=O)=O)cc1` [Mafenide hydrochloride] showed a growth yield (40 h) of 107 ± 2.5% and a growth yield (72 h) of 111 ± 4.2%.

For `CC(Oc1c(Cl)cccc1Cl)C1=NCCN1` (stereo not drawn) [Lofexidine], the growth yield by setting is: (40 h) 104 ± 1.3%; (72 h) 105 ± 1.1%.

For the compound `Nc1nc2n[nH]nc2c(=O)[nH]1` [Azaguanine-8], the growth yield (40 h) was determined as 3.49 ± 0.95% and the growth yield (72 h) was determined as 2.62 ± 0.1%.

Take `OC(Cn1cncn1)(Cn1cncn1)c1ccc(F)cc1F` [Fluconazole]: the growth yield by setting is: (40 h) 55.1 ± 1.8%; (72 h) 61.14 ± 0.52%.

With `Cc1cccc(C)c1NC(=O)CN1CCN(CCCC(c2ccc(F)cc2)c2ccc(F)cc2)CC1` [Lidoflazine], the growth yield by setting is: (40 h) 95.6 ± 1.3%; (72 h) 114 ± 3%.

`Clc1ccc(CO/N=C(\Cn2ccnc2)c2ccc(Cl)cc2Cl)c(Cl)c1` [Oxiconazole Nitrate] came in with a growth yield (40 h) of 1.59 ± 1.6% and a growth yield (72 h) of 0.839 ± 0.84%.

With `CN(CCOc1ccc(NS(C)(=O)=O)cc1)CCc1ccc(NS(C)(=O)=O)cc1` [Dofetilide], the growth yield reads like this: (40 h) 100 ± 5.9%; (72 h) 98.7 ± 4.3%.

Regarding `CCC(=O)O[C@@H](O[P@](=O)(CCCCc1ccccc1)CC(=O)N1C[C@H](C2CCCCC2)C[C@H]1C(=O)O)C(C)C` [Fosinopril], the growth yield (40 h) was found to be 109.8 ± 0.48% and the growth yield (72 h) turned out to be 103 ± 3.5%.

As to `CC(C)n1c(/C=C/C(O)CC(O)CC(=O)O)c(-c2ccc(F)cc2)c2ccccc21` (stereo not drawn) [Fluvastatin sodium salt], the growth yield runs as follows: (40 h) 1.91 ± 1.3%; (72 h) 1.78 ± 0.94%.

Turning to `Cc1cc(CC(=O)O)n(C)c1C(=O)c1ccc(Cl)cc1` [Zomepirac sodium salt], the growth yield is 93.7 ± 5.7% (40 h) and 88 ± 3.9% (72 h).

`N=C(N)NCCN1CCCCCCC1` [Guanethidine sulfate] gave a growth yield (40 h) of 99.6 ± 1.1% and a growth yield (72 h) of 100.79 ± 0.1%.

Turning to `Clc1cc(Cl)c(OCC#CI)cc1Cl` [Haloprogin], the growth yield is, setting by setting: (40 h) 6.04 ± 1.6%; (72 h) 5.14 ± 0.73%.

Turning to `COCCOC(=O)C1=C(C)NC(C)=C(C(=O)OC(C)C)C1c1cccc([N+](=O)[O-])c1` (stereo not drawn) [Nimodipine], the growth yield reads like this: (40 h) 95.3 ± 7.3%; (72 h) 97.7 ± 9%.

For `CCOC(=O)C1=C(COCCN)NC(C)=C(C(=O)OC)C1c1ccccc1Cl` (stereo not drawn) [Amlodipine], the growth yield was 105 ± 12% (40 h) and 113 ± 11% (72 h).

Regarding `O=C1C(CC[S+]([O-])c2ccccc2)C(=O)N(c2ccccc2)N1c1ccccc1` (stereo not drawn) [Sulfinpyrazone], the growth yield (40 h) was found to be 102 ± 1.1% and the growth yield (72 h) was 106 ± 2.1%.

Regarding `O=C(CCCCC(=O)Nc1c(I)cc(I)c(C(=O)O)c1I)Nc1c(I)cc(I)c(C(=O)O)c1I` [Iodipamide], the growth yield was 103 ± 1.1% (40 h) and 101.6 ± 0.32% (72 h).

On to `CCOC(=O)[C@H](CCc1ccccc1)N[C@@H](C)C(=O)N1Cc2ccccc2C[C@H]1C(=O)O` [Quinapril hydrochloride], for which the growth yield reads like this: (40 h) 98.8 ± 3.8%; (72 h) 98.1 ± 1.1%.

On to `CN(C)CCN1C(=O)c2ccccc2N(C)c2ccccc21` [Dibenzepine hydrochloride], for which the growth yield came to 101 ± 1.8% (40 h) and 105 ± 3% (72 h).

`Nc1ncn(C2OC(CO)C(O)C2O)c(=O)n1` (stereo not drawn) [Azacytidine-5]: the growth yield is 89.4 ± 5.9% (40 h) and 88.4 ± 4.3% (72 h).

Take `N=C(NCCCCCCNC(=N)NC(=N)Nc1ccc(Cl)cc1)NC(=N)Nc1ccc(Cl)cc1` [Chlorhexidine]: the growth yield runs as follows: (40 h) 2.7 ± 1.4%; (72 h) 2.31 ± 0.84%.

As to `CC(C(=O)O)c1cccc(Oc2ccccc2)c1` (stereo not drawn) [Fenoprofen calcium salt dihydrate], the growth yield reads like this: (40 h) 97.5 ± 10%; (72 h) 97.7 ± 13%.

For the origin of these results see the supplement of paper PMC8007513.
